From the supplement of paper PMC3334620
Over roughly 33,000 sequences, “E-score (-0.5 to 0.5)” has its median near -0.054; the highest 2% begin near 0.35. The sample as a whole holds a higher share of the highest values than the screen did.

biological target: T1, Stb5 (UniProt P38699); assay: PBM E-score (8-mer binding enrichment) (E-score (-0.5 to 0.5)); higher = stronger / more preferred TF binding; conditions: protein concentration: 200 nM; construct: GST-full length
T1 sequence: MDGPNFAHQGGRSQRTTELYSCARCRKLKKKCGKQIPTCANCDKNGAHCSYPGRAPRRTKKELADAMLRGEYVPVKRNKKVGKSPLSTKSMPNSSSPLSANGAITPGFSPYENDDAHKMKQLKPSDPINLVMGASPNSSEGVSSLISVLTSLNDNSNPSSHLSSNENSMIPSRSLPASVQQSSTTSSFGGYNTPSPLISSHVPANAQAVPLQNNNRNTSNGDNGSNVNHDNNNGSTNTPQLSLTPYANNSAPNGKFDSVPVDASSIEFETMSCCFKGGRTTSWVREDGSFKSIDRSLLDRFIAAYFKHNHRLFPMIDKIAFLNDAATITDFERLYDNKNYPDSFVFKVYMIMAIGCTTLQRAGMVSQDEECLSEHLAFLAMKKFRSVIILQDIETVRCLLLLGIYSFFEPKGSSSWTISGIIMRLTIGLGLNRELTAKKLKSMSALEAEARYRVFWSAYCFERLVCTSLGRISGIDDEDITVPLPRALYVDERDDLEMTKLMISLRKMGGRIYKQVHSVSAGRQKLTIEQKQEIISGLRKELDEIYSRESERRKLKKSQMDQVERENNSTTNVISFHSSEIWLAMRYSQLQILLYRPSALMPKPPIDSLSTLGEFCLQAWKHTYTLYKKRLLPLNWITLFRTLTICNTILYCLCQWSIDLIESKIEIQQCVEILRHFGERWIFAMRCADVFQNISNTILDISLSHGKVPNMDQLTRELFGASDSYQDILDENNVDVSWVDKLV
Method in brief: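 PURExpress in vitro transcription/translation supplied GST-tagged yeast transcription factors, either full-length or DNA-binding domain. Applied at about 100-200 nM to universal all-10-mer Agilent arrays double-stranded by primer extension, the bound protein was detected with fluorescent anti-GST. E-scores, modified Wilcoxon-Mann-Whitney statistics, were given by the Universal PBM Analysis Suite to ungapped eight-base words pooled with their reverse complements after masliner normalisation.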

Sequence | PBM E-score
ATACATTC | -0.228
CGGTCATC | 0.135
ACGGCGAG | 0.043
AGCTGTTA | -0.234
CACGGACA | 0.211
CAATCCCG | 0.281
CGCGTCTC | 0.0131
AGCACGGG | 0.199
ATGACCGC | 0.381
AAAATCCG | 0.345
AGCGGACA | 0.393
CTTACCGC | 0.193
ACCCCGTG | 0.367
AACGTCCC | -0.0635
CGAAAGAA | 0.0281
ATGTGGTC | -0.168
CAGGCGAA | -0.257
GCGCCGAC | 0.28
TCAGTGAA | -0.111
CTTGGGTA | -0.128
CGGGAGTA | 0.417
AGTGCCAC | -0.251
CCGATCGA | 0.285
AGCTCCTC | -0.184
AGATCCAC | -0.00803

Sequence | PBM E-score
AGGCCGTG | 0.212
AGGTTCAC | -0.164
AACACCCA | -0.0193
ATCGGGGC | 0.356
AGTAAAGA | 0.143
GCACCGAA | 0.358
CGCCCGCC | 0.258
ACTGCTTG | -0.185
GTTATCTA | -0.00767
CCAGGAGG | -0.238
AGTCGGTG | 0.385
GCATGAGC | -0.0601
CGGTGGTA | 0.441
AAGCACCT | -0.21
CGCCTTAA | 0.0389
AGTCCGGG | 0.274
ACCGATAG | 0.167
GCGCGGCA | 0.237
ACCTCCGG | 0.372
CGTGTTAC | -0.0374
CCCCGGTC | 0.369
TGAGTTAA | -0.155
GGTGATAC | 0.369
AGACCGCC | 0.364
AACCCGAC | 0.347

Sequence | PBM E-score
TTATAGAA | -0.0532
ATGCCGGA | 0.373
AGCGAGAC | -0.0631
ATCTCCAC | 0.0569
CCTGATCC | -0.125
CGACTAAC | 0.00814
AGCGGTAG | 0.204
AGACCAGC | -0.285
AACGGGGG | 0.296
ATCACCGA | 0.433
AAAACGCC | 0.368
CCCGTCGG | 0.435
TACCACGA | -0.267
TGACCTAA | -0.117
CGTGCCGC | 0.249
CCCCCCGA | 0.14
CCTATCAG | -0.131
CCCCCCGC | 0.068
AACTGCGT | -0.00018
CAGACACC | 0.0808
ATCGCCGA | 0.387
TGTATACA | 0.0199
AATACCGT | 0.438
CGCTGTTC | 0.0181
CCCGAGCA | -0.166

Sequence | PBM E-score
CGGCGGGC | 0.361
ACCTCTAT | -0.163
CCGGGTGA | 0.179
AAATGCCC | 0.0775
CATACCGC | 0.307
CGAGCGGC | 0.318
CGGTAATC | 0.25
AACGGGTG | 0.155
CTGCCGAC | 0.15
AGCTGTTC | -0.207
CAATTTTA | -0.00732
CGGGGATA | 0.478
CAGCACCG | 0.313
ACGGCAAG | -0.121
CGGTCCGC | 0.298
GCCCGACA | 0.334
AGGTGTTC | -0.101
ATCGGTGG | 0.276
TCCAACAA | -0.129
CGTATTAC | 0.188
ATCGGCGG | 0.363
GGGCCGAC | 0.355
ACCGGGGC | 0.359
CCTCTCCG | -0.171
TGGTACCA | -0.0919

Sequence | PBM E-score
AGCATGGC | -0.178
ATATACCC | 0.371
AGGACCTA | 0.141
ACGAGAAA | -0.0778
AATTGCCG | 0.354
AACCGCGA | 0.272
ATGTCCGG | 0.415
CCCTCACC | -0.225
ATTCGAGG | 0.0182
GTCTTTTA | -0.0581
ATAAGGGG | -0.0458
CCACTAGG | -0.166
CGGCGCCG | 0.309
GGGGAATA | 0.174
ACTTAAAC | -0.0316
AAGTCCTA | 0.0926
CAGCGTAA | -0.168
AACGCCTC | -0.064
ACGCCGGC | 0.389
ATTGGAAA | -0.0189
AACCCGCG | 0.231
ACCGGGCC | 0.306
CGGCTCTA | 0.391
AGCCCGCG | 0.334
CCGCGGGC | 0.335

Sequence | PBM E-score
CGACCCGC | 0.198
AGAGAAGC | -0.27
ATGAACGA | -0.0854
ATAAGCCC | 0.406
TAGTCAGA | -0.116
GTTTGGGA | -0.2
AGCCGCTG | 0.14
CGCGCCGC | 0.325
CTATGTCC | 0.232
AAAAAGTC | 0.175
AGAGGCGG | 0.253
ATAAACCC | 0.373
TATTTACA | -0.157
GGGACCCA | -0.0663
ATATTCTG | 0.0727
AATGCCCG | 0.362
CCAGCGCG | -0.0713
CTGGGAGA | -0.253
AGTCGGCG | 0.239
AGCTCCTG | -0.18
CCGTGAGC | 0.196
CGAGCGGA | 0.385
AAACTGAT | -0.104
AAAAGCCT | -0.122
ATGATGGC | -0.19

Sequence | PBM E-score
CCAATTCA | -0.261
AACCGCCA | 0.167
GCCCCGCC | 0.403
AGCTCCCG | -0.0713
ACTGCGGC | 0.168
CCGCCGAA | 0.347
GTCCGGAC | 0.348
GAAGCCAC | 0.0166
AAAACGGC | 0.21
CGCCGGCA | 0.354
CTCCACAG | -0.313
AACCGCCC | 0.107
CGTCTAAA | -0.027
AAATTCAG | -0.221
GCGCCTCC | -0.0611
ACTCCGAA | 0.328
ACCAGCCC | 0.211
AGCTAGGG | -0.0617
GACCCCCC | -0.259
GGTGATAA | 0.415
AGGTGTGA | 0.00067
AGGGAATA | 0.0674
